Assay results reported in PubChem BioAssay (NCATS).
Where “and” joins values, the source holds several entries; their conditions need not be identical. Equal values may be shown once. Calls of active or inactive are those of the source. Unless noted, the call rests on the fitted dose curve; in most records, active means well fitted curve in the direction sought with a large enough effect; inconclusive means small, poorly fitted or top-dose-only effect, or another doubt; inactive means no such curve, though single readings can be large; an effect the other way counts as inactive or inconclusive.

Tests used:
[1] = target: D(1A) dopamine receptor (Homo sapiens) (UniProt P21728); assay: HTS Assay for Allosteric Agonists of the Human D1 Dopamine Receptor: Primary Screen for Agonists (AID 488981); further: 0% is about no effect
Procedure, shortened: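 Tetracycline-induced HEK293 Trex D1 cells with forced coupling to calcium, loaded with no-wash calcium dye; kinetic fluorescence read 180 s after compound addition for agonism, then a further 180 s after an EC20 dopamine challenge for potentiation.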

[2] = target: ATP-dependent 6-phosphofructokinase (Trypanosoma brucei brucei) (UniProt O15648); assay: qHTS Assay to Find Inhibitors of T. brucei phosphofructokinase: hit validation (AID 492961);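 further: luminescence reports ADP formed as PFK phosphorylates fructose-6-phosphate with ATP; series mostly up to about 51 µM; on the % scale 0 is the no-effect control and ±100 the full control effect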
Procedure, shortened: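 Inhibition of parasite PFK is measured as reduced ADP formation, quantified via luciferase after ATP depletion. Assay used 0.1 mM ATP, 0.5 mM F6P, 1.25 nM enzyme, 45 min incubation.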

[3] = Validation screen for small molecules that induce genotoxicity in human embryonic kidney (HEK293T) cells expressing luciferase-tagged ELG1 (AID 493106); further: potency means the concentration at half of the fitted maximal effect
Procedure, shortened: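 Cells were dispensed at 2,000 per well, then 23 nL compound or DMSO was pinned in. After 16 hr at 37 °C and 5% CO2, ONE-Glo reagent was added. Luciferase activity was measured following 30 min at room temperature.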

[4] = target: ATPase family AAA domain-containing protein 5 (Homo sapiens) (UniProt Q96QE3); assay: Validation screen for small molecules that inhibit ELG1-dependent DNA repair in human embryonic kidney (HEK293T) cells expressing luciferase-tagged ELG1 (AID 493107);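 further: cells co-treated with the DNA-damaging agent 5-fluorouridine alongside compound; series mostly up to about 46 µM; on the % scale 0 is the no-effect control and ±100 the full control effect; inhibitors lower the ELG1-luciferase luminescence signal; nearly all actives have a fitted effect of over 70% in size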
Procedure, shortened: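 Cells are dispensed in 1536-well format, then 5-fluorouridine and compound are pinned in. After a 16 hr incubation at 37 °C and 5% CO2, ONE-Glo is added and luciferase measured on a CCD imager.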

[5] = Nrf2 qHTS screen for inhibitors: Validation (AID 493153; active means well fitted inhibition curve with a large enough effect in the main read-out, with a control signal flat, not every such curve was filed as active; inconclusive means small, poorly fitted or top-dose-only effect, or effect the other way, or a change in a side signal; inactive means no such curve, though single readings can be large or run the other way); conditions: viability change: measured here: cytotoxicity max response
Procedure, shortened: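 A549 ARE_Fluc, 5% FBS OPTI-MEM; cpd titration, 18-24 h, 37°C/5% CO2. Read 1: CellTiter-Fluor (Ex 405/Em 525), cytotox. Read 2: luciferase lum, Nrf2 activity.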

[6] = qHTS for Inhibitors of Cell Surface uPA Generation: Validation Assay (AID 493164);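 further: RAW 264.7 macrophage cells exposed to compound for 18 h; 0% is about no effect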
Procedure, shortened: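 ATP-Lite luminescence read-out: ATP remains high when uPA activity-dependent LF translocation into the cytoplasm is blocked. RAW 264.7 cells, 18 h compound exposure at 37 C; 7-point titration, 2.45 nM to 38.3 uM final.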

[7] = target: Peptidyl-prolyl cis-trans isomerase NIMA-interacting 1 (Homo sapiens) (UniProt Q13526); assay: qHTS Validation Assay to Find Inhibitors of Pin1 (AID 504536; active means well fitted inhibition curve with a large enough effect in the polarisation, with a control signal flat, not every such curve was filed as active; inconclusive means small, poorly fitted or top-dose-only effect, or effect the other way; the % refers to the polarisation;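 further: 0% = full Pin1 enzyme wells and -100% = no-enzyme wells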)
Procedure, shortened: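 Fluorescence polarization competition: compounds (titration) displace HiFluor-488-labeled Pin1-1b peptide from Pin1 (0.3 uM final) in pH 7.5 HEPES buffer with DTT, 10 min at room temperature; %Activity normalized to no-enzyme wells, curves fitted.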

[8] = target: Phosphoglycerate kinase, glycosomal (Trypanosoma brucei brucei) (UniProt P07378); assay: qHTS Validation Assay to Find Inhibitors of Phosphoglycerate Kinase (AID 504547);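 further: control wells lack PGK and mark full inhibition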
Procedure, shortened: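 Compounds are pinned into the substrate/PGK mixture, and GAPDH (100nM final) is added to start the reaction by producing 1,3-BPG. After 60 minutes at room temperature, Kinase-Glo Plus is added and luminescence is measured 10 minutes later.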

[9] = target: phosphoglycerate mutase (Leishmania major) (UniProt Q4Q090); assay: qHTS Validation Assay to Find Inhibitors of Phosphoglycerate Mutase (AID 504548);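 further: end-point luminescence from Kinase-GloPlus after the PGAM reaction; series mostly up to about 58 µM; on the % scale 0 is the no-effect control and ±100 the full control effect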
Procedure, shortened: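 Inhibition of L. major PGAM was assessed by Kinase-GloPlus luminescence following a 45-minute room-temperature reaction with enzyme at 1.25nM final.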

[10] = target: Ubiquitin carboxyl-terminal hydrolase 1 (Homo sapiens) (UniProt O94782); assay: Inhibitors of USP1/UAF1: Pilot qHTS (AID 504865);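 further: rhodamine fluorescence freed from ubiquitin-rhodamine substrate followed over time; top concentration of the series differs between compounds; on the % scale 0 is the no-effect control and ±100 the full control effect; nearly all actives have a fitted effect of over 35% in size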
Procedure, shortened: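 USP1/UAF1 complex at 1 nM preincubated 15 min at room temperature with compound, then Ub-Rho substrate added at 150 nM final. Fluorescence (480/540 nm) read kinetically in 50 mM HEPES pH 7.8, 0.5 mM EDTA, 1 mM TCEP, 0.1 mg/ml BSA, 0.01% Tween-20.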

[11] = qHTS for Inhibitors of ATXN expression: Validation of Cytotoxic Assay (AID 588349); further: potency means the concentration at half of the fitted maximal effect
Procedure, shortened: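 Titrated compounds are added to cultured HEK293 cells, which are then held at 37 degrees C for 72 hr; loss of intracellular ATP, measured with CellTiter Glo, indicates toxicity.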

[12] = qHTS for Inhibitors of ATXN expression: Validation (AID 588378); further: nearly all actives have a fitted effect of over 75% in size; further: potency means the concentration at half of the fitted maximal effect
Procedure, shortened: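 HEK293 cells carrying ATXN2-firefly luciferase reporter, treated with compound 24 h at 37 °C. Viability read first by CellTiter-Fluor (405/525 nm), then reporter expression by Bright-Glo luminescence; controls were a known ATXN2 expression inhibitor and a luciferase inhibitor.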

[13] = target: Thyrotropin-releasing hormone receptor (Homo sapiens) (UniProt P34981); assay: qHTS for Small Molecule Agonists and Allosteric Enhancers of Human TRH Receptor: Validation Screen for Agonists (AID 493127;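 active means calcium activation more than 3 SD above the typical response in the agonist read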;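 further: intracellular calcium rise by fluo-8 fluorescence before TRH EC20 addition; 0% is about no effect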); conditions: TRH receptor agonist cell assay; at 2 µM; stronger effect = higher value
Procedure, shortened: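 Compounds are added by online pintool to dye-loaded TRHR cells while fluorescence is recorded every second. A rise in calcium signal during the agonist read marks activation; a later 10 nM TRH addition (EC20) serves the separate enhancer mode.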

[14] = target: Galactokinase (Homo sapiens) (UniProt P51570); assay: qHTS Validation Assay for Inhibitors of Human Galactokinase (GALK) (AID 493189); further: 0% is about no effect
Procedure, shortened: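 GALK (5 nM) with 35 uM ATP and 100 uM galactose in HEPES pH 8.0 with MgCl2, NaCl, DTT and BSA. Reaction ran 1 h at room temperature. Residual ATP read by Kinase-Glo Plus luminescence.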

[15] = Validation screen for small molecules that induce DNA re-replication in SW480 colon adenocarcinoma cells (AID 504364); further: 0% is about no effect
Procedure, shortened: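 Image-based qHTS: compounds were incubated with SW480 cells for 48 hr, nuclei stained with Hoechst, and per-nucleus fluorescence intensity scanned to flag cells with excess DNA content.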

[16] = target: Estrogen receptor (Homo sapiens) (UniProt P03372); assay: qHTS assay for small molecule antagonists of estrogen receptor alpha signaling (AID 588513; active means well fitted curve in the direction sought with a large enough effect in the signal ratio, with a control signal flat, not every such curve was filed as active; inconclusive means small, poorly fitted or top-dose-only effect, or effect the other way, or a change in a side signal; inactive means no such curve, though single readings can be large or run the other way; the % refers to the signal ratio; further: potency means the concentration at half of the fitted maximal effect)
Procedure, shortened: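 ER-alpha-UAS-bla GripTite HEK 293 cells in 2% charcoal/dextran-treated FBS medium; compounds titrated (1:2, duplicate), then stimulated with 0.5 nM 17-beta-estradiol for 18 h at 37C. CCF4 beta-lactamase fluorescence; Hill-fit IC50 and efficacy.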

[17] = target: Estrogen receptor (Homo sapiens) (UniProt P03372); assay: qHTS assay for small molecule agonists of estrogen receptor alpha signaling (AID 588514; calls by dose curve;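 further: 0% = vehicle only and 100% = reference agonist; nearly all actives have a fitted effect of over 70% in size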)
Procedure, shortened: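 Efficacy is expressed against 20 nM 17-beta-estradiol (100%) and DMSO basal (0%); EC50 from Hill equation. Assay: beta-lactamase reporter in ER-alpha-UAS-bla HEK 293 cells, 18 h compound incubation, CCF4 detection.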

[18] = target: Androgen receptor (Homo sapiens) (UniProt P10275); assay: qHTS assay for small molecule agonists of androgen receptor signaling (AID 588515; active means well fitted curve in the direction sought with a large enough effect in the signal ratio, with a control signal flat; inconclusive means small, poorly fitted or top-dose-only effect, or effect the other way, or a change in a side signal; inactive means no such curve, though single readings can be large or run the other way; the % refers to the signal ratio; further: on the % scale 0 is the no-effect control and ±100 the full control effect); conditions: AR-UAS-bla HEK293, beta-lactamase ratio, agonist 16 h; stronger effect = higher value
Procedure, shortened: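 Stimulation of an AR-responsive β-lactamase reporter in GripTite HEK293 cells was measured after 16 h compound exposure at 37 °C, via CCF4 fluorescence after 2 h RT. EC50 from Hill fits, normalized to R1881 at 30 nM.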

[19] = target: Androgen receptor (Homo sapiens) (UniProt P10275); assay: qHTS assay for small molecule antagonists of androgen receptor signaling (AID 588516; active means well fitted curve in the direction sought with a large enough effect in the signal ratio, with a control signal flat, not every such curve was filed as active; inconclusive means small, poorly fitted or top-dose-only effect, or effect the other way, or a change in a side signal; inactive means no such curve, though single readings can be large or run the other way; the % refers to the signal ratio; further: on the % scale 0 is the no-effect control and ±100 the full control effect)
Procedure, shortened: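 AR-UAS-bla GripTite HEK 293 cells (2000/well) treated with compound titrations plus 10 nM R1881 for 16 h at 37C. Beta-lactamase read by CCF4 FRET (460/530 nm); IC50 from Hill fits, normalized to R1881 and DMSO control wells.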

[20] = target: DNA dC->dU-editing enzyme APOBEC-3G (Homo sapiens) (UniProt Q9HC16); assay: qHTS for inhibitors of Vif-A3G interactions: Validation (AID 588379); further: 0% is about no effect
Procedure, shortened: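 Yellow fluorescence (Ex 488, Em 500-530) of Vif-coexpressing HeLa A3G-eYFP cells, scanned by Acumen cytometer, reports blocked A3G degradation. Cells plated at 700/well overnight at 37 deg C before compound addition, then a further overnight compound incubation at 37 deg C.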

Sequence of Estrogen receptor (Homo sapiens) (P03372 whole entry, looked up): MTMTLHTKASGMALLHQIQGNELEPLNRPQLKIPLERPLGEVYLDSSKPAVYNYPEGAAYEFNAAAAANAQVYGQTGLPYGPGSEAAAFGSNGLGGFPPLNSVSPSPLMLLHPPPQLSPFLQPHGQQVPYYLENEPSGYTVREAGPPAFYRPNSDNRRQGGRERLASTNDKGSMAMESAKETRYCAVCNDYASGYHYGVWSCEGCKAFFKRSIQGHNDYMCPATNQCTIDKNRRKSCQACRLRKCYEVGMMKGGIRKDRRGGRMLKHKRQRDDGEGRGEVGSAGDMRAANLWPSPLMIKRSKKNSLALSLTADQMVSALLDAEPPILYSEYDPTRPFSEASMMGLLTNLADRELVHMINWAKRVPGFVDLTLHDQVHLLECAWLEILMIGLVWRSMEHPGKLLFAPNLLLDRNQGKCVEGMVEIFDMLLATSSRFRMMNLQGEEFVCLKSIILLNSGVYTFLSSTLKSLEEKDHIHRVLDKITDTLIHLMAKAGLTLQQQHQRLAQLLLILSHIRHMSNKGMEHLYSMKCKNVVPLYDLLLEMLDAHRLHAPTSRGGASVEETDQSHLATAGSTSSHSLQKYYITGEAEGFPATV
Sequence of ATPase family AAA domain-containing protein 5 (Homo sapiens) (Q96QE3 whole entry, looked up, the tested form may be a part): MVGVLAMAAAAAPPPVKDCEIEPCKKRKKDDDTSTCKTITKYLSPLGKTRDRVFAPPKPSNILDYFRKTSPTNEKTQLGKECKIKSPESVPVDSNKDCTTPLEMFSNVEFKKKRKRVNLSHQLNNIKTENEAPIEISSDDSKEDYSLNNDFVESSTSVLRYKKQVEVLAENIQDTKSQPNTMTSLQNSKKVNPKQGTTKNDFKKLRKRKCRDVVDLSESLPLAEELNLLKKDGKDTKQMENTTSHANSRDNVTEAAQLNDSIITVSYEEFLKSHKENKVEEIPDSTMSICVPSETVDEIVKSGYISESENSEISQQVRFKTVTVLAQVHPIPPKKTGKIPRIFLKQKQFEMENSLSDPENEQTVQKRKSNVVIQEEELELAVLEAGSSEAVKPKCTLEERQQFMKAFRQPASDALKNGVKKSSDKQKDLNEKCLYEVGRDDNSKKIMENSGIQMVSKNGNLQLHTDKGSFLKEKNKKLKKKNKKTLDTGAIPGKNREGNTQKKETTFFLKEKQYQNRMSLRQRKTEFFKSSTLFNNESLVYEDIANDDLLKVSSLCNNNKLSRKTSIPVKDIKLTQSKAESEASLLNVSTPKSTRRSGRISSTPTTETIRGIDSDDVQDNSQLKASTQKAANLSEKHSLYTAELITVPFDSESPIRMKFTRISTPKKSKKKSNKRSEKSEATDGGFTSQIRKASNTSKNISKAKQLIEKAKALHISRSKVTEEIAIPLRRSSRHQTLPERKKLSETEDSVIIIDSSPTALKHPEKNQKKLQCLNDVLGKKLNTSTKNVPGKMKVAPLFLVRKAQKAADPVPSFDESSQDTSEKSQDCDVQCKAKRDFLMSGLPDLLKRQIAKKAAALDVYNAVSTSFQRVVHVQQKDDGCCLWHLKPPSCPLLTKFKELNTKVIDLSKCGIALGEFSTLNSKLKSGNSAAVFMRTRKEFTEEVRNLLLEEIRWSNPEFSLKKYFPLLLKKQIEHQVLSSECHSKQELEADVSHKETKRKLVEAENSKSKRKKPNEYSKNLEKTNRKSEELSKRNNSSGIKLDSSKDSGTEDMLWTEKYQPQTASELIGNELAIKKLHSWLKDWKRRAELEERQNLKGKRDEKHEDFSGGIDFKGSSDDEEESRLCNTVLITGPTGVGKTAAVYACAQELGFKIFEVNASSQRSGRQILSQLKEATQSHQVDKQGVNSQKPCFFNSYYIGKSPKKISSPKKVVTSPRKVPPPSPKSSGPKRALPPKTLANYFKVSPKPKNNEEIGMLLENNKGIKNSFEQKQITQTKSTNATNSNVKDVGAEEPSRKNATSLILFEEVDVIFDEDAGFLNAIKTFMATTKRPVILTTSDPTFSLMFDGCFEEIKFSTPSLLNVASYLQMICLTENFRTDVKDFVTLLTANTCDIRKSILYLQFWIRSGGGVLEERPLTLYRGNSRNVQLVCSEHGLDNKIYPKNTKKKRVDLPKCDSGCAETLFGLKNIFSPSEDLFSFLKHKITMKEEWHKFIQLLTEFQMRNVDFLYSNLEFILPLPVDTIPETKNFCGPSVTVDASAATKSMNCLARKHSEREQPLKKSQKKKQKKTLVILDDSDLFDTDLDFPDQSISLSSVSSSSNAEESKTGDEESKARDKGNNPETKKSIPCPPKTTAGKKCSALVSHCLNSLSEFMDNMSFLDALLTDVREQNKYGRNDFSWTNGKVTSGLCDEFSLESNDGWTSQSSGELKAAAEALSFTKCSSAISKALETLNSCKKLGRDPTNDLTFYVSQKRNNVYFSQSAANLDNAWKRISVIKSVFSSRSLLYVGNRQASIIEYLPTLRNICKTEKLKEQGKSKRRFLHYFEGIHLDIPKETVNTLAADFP
Sequence of phosphoglycerate mutase (Leishmania major) (Q4Q090 1-553): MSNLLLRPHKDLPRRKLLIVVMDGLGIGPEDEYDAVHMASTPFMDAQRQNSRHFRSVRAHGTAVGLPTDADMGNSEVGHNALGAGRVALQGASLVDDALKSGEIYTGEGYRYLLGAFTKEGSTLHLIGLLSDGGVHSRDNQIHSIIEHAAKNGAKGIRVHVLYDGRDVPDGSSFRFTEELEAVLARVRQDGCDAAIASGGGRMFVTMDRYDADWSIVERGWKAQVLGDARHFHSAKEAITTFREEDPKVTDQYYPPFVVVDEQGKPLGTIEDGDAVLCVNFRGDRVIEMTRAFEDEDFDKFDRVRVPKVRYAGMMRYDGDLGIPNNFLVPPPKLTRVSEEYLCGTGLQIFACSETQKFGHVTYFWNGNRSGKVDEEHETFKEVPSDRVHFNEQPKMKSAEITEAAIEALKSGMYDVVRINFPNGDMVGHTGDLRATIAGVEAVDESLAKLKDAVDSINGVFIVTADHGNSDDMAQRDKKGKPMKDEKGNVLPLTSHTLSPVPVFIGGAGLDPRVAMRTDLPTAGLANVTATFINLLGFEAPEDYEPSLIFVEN
Sequence of Phosphoglycerate kinase, glycosomal (Trypanosoma brucei brucei) (P07378 whole entry, looked up): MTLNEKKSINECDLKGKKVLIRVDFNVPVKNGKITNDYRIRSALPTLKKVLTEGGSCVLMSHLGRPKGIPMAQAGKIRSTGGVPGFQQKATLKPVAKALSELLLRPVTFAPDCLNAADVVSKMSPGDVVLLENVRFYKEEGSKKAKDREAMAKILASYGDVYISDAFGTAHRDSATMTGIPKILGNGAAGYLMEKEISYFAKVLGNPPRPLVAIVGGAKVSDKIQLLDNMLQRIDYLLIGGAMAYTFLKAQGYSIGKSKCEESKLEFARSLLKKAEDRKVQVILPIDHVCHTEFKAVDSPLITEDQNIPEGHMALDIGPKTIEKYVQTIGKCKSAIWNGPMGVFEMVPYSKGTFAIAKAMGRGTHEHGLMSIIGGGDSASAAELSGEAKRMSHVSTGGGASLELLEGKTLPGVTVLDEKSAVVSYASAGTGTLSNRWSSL
Sequence of Galactokinase (Homo sapiens) (P51570 whole entry, looked up): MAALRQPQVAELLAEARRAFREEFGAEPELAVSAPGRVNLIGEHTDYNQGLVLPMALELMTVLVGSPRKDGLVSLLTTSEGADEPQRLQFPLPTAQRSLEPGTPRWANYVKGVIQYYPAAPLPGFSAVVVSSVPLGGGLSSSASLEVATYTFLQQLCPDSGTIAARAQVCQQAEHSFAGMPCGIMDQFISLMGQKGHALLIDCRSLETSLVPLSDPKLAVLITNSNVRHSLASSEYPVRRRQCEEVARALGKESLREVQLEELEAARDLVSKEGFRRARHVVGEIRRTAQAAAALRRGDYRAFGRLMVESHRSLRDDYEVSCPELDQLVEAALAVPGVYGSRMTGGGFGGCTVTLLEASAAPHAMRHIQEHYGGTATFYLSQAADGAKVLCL
Sequence of Ubiquitin carboxyl-terminal hydrolase 1 (Homo sapiens) (O94782 whole entry, looked up): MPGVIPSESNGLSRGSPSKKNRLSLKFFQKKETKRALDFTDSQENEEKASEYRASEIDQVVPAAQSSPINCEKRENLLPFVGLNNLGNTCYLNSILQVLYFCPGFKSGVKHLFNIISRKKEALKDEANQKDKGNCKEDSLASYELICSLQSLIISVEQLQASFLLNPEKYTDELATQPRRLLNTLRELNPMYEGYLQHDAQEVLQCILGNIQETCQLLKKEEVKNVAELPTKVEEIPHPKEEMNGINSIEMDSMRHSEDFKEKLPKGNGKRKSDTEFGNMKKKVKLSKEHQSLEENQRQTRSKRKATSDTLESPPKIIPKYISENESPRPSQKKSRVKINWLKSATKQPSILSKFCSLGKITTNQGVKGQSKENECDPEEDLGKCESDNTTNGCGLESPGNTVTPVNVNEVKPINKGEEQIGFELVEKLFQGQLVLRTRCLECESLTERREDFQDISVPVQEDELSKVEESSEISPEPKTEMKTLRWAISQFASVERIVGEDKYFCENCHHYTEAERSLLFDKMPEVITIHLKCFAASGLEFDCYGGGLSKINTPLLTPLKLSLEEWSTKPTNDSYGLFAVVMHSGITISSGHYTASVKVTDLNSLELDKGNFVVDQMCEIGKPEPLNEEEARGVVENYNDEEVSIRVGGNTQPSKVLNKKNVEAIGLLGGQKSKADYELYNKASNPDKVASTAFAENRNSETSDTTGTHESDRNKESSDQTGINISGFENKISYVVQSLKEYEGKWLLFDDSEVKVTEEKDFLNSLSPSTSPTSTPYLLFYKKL
Sequence of Thyrotropin-releasing hormone receptor (Homo sapiens) (P34981 whole entry, looked up): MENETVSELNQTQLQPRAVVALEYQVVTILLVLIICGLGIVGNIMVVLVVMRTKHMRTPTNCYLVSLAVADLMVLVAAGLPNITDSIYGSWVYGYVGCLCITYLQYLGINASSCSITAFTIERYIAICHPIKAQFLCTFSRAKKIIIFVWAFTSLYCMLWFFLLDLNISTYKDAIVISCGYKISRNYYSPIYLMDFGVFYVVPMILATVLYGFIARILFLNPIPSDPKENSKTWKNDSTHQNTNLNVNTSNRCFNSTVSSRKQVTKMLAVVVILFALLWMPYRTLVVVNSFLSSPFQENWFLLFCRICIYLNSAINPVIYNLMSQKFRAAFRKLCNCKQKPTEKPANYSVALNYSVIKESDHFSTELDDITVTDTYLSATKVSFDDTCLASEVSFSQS

CC(=O)O[C@]1(C(C)=O)CC[C@H]2[C@@H]3C=C(Cl)C4=CC(=O)[C@@H]5C[C@@H]5[C@]4(C)[C@H]3CC[C@@]21C
2.19%: viability change [5]
inactive: outcome [1] | outcome [2] | Potency [3] | outcome [4] | outcome [5] | outcome [6] | outcome [7] | outcome [8] | outcome [9] | Potency [10] | Potency [11] | Potency [12]

CC1=C(/C=C/C(C)=C/C=C/C(C)=C/C(=O)Nc2ccc(O)cc2)C(C)(C)CCC1
active: Potency [11] 31.6 µM | Potency [12] 31.6 µM | Potency [16] 15.8 µM [inconclusive]
inactive: outcome [1] | outcome [2] | Potency [3] | activation [13] -0.438% | outcome [6] | outcome [14] | outcome [15] | outcome [7] | outcome [8] | outcome [9] | Potency [10] | outcome [17]

CCN(CC)CCOC(=O)c1ccc(N)cc1
inactive: outcome [1] | outcome [2] | Potency [3] | outcome [4] | activation [13] -0.312% | outcome [5] | outcome [6] | outcome [14] | outcome [15] | outcome [7] | outcome [8] | outcome [9] | Potency [10] | Potency [11] | Potency [12]
0.523%: viability change [5]

CC(=O)c1ccc(S(=O)(=O)NC(=O)NC2CCCCC2)cc1
inactive: outcome [1] | Potency [3] | outcome [4] | activation [13] 0.188% | outcome [5] | outcome [6] | outcome [14] | outcome [15] | outcome [7] | outcome [8] | outcome [9] | Potency [10] | Potency [11] | Potency [12] | Potency [16] | outcome [17] | activation [18] -0.897% and 2.97% | outcome [19]
1.61%: viability change [5]

C[N+](C)(C)CCCCCC[N+](C)(C)C
-1.95% and 3.05%: viability change [5]
inactive: outcome [1] | outcome [2] | Potency [3] | outcome [4] | activation [13] 0.625% and 0.562% | outcome [5] | outcome [6] | outcome [14] | outcome [15] | outcome [7] | outcome [8] | outcome [9] | Potency [10] | Potency [11] | Potency [12]

CCCCC1C(=O)N(c2ccccc2)N(c2ccccc2)C1=O
-3.3%: viability change [5]
inactive: outcome [1] | Potency [3] | outcome [4] | activation [13] 1.38% | outcome [5] | outcome [6] | outcome [14] | outcome [15] | outcome [7] | outcome [8] | outcome [9] | Potency [10] | Potency [11] | Potency [12] | Potency [16] | outcome [17]

CC(=O)CCCCn1c(=O)c2c(ncn2C)n(C)c1=O
-8.24%: viability change [5]
inactive: outcome [1] | outcome [2] | Potency [3] | activation [13] -2.31% | outcome [5] | outcome [6] | outcome [14] | outcome [15] | outcome [7] | outcome [8] | outcome [9] | Potency [10] | Potency [11] | Potency [12]

COc1cccc(-c2cc(=O)c3ccccc3o2)c1N
inactive: outcome [1] | activation [13] -3.44% | outcome [5] | outcome [6] | outcome [14] | outcome [15] | outcome [7] | outcome [8] | outcome [9] | Potency [10] | Potency [11] | Potency [12] | outcome [20]
-8.39%: viability change [5]
active: Potency [3] 2.91 µM

O=C1NCC2(CCN(CCc3ccccc3)CC2)O1
inactive: outcome [1] | outcome [2] | outcome [4] | activation [13] 0.562% | outcome [5] | outcome [6] | outcome [14] | outcome [15] | outcome [7] | outcome [8] | outcome [9] | Potency [10] | Potency [11] | Potency [12]
1.8%: viability change [5]
